Reference: PubChem BioAssay (EPA / NIEHS)
Active and inactive are the calls of the source. The calls were made as follows: active = hit-call score of the fitted dose curve at least 0.9, where 1 is the maximum; inactive = score below 0.9.

Assay: ATG_PXRE_CIS: Attagene CIS-FACTORIAL HepG2 Assay for human Pregnane X Receptor Element (PXRE) (AID 2282957)
Conditions: HepG2 Attagene CIS-FACTORIAL PXRE reporter, mRNA; actives raise or lower the signal
Method: ATG_CIS is a cell-based, multiplexed-readout assay that uses HepG2, a human liver cell line, with measurements taken at 24 hours after chemical dosing in a 24-well plate.ATG_PXRE_CIS is one of 52 assay component(s) measured or calculated from the ATG_CIS assay. It is designed to make measurements of mRNA induction, a form of inducible reporter, as detected with fluorescence intensity signals by Reverse transcription polymerase chain reaction (RT-PCR) and Capillary electrophoresis technology.Data from the assay component ATG_PXRE_CIS was analyzed into 1 assay endpoint. This assay endpoint, ATG_PXRE_CIS, was analyzed with bidirectional fitting relative to DMSO as the negative control and baseline of activity. Using a type of inducible reporter, measures of mRNA for gain or loss-of-signal activity can be used to understand the reporter gene at the transcription factor-level as they relate to the gene NR1I2. Furthermore, this assay endpoint can be referred to as a primary readout, because this assay has produced multiple assay endpoints where this one serves a reporter gene function. To generalize the intended target to other relatable targets, this assay endpoint is annotated to the nuclear receptor intended target family, where the subfamily is non-steroidal.
Human liver HepG2 cells are transiently transfected with multiple reporter transcription units (MRTUs) in 6-well plates using FuGene 6 reagent (Roche; 3 ml FuGene/1 mg DNA). The MRTU constructs are regulated by a cis-regulating element (promoter). […] A major difference between the CIS and TRANS system is that in CIS activities of endogenous TFs are measured, whereas the TRANS assay evaluates changes in activities of exogenous, chimeric NR-Gal4 proteins. […] At the end of 24 hour incubation, total RNA was isolated using TriZol reagent (Invitrogen). The isolated RNA is then reverse-transcribed using oligo(dT) primer and Mo-MLV reverse transcriptase (Invitrogen) with DNAse I (Ambion) treatment for 30 min. The one-tenth of the produced cDNA was amplified by PCR using Taq DNA polymerase (Invitrogen) and two reporter sequence-specific primers. The PCR products were fluorescently labeled by primer extension with 6-arboxyfluorescein (6-FAM) 5'-labeled reporter sequence-specific primer (2 min at 95 C, 20 s at 68 C and 10 min at 72 C) and these products were digested with 5U of HpaI (New England Biolabs) for 2h at 37 C. The fragments were purified using Qiaquick PCR columns (Qiagen), analyzed on an ABI 3130xL genetic analyzer (Applied Biosystems) with peak positions identified by using a set of X-rhodamine (ROX)-labeled MapMarker1000 molecular weight standards (BioVentures). The raw capillary electrophoresis data was processed using Attagraph software (Attagene).

outcome, inactive:
CCCCCCCC/C=C\CCCCCCCC(=O)OCC
CC(C)(C)c1ccc(C(=O)O)cc1
C=CCOC(=O)CCCCCC
Nc1ccc(NCCO)c([N+](=O)[O-])c1
CCCCCCC(O)CCCCCCCCCCC(=O)O (stereo not given)
CCCCCCCCCCCCS(=O)(=O)Cl
CC1(C)COCN1
COC(=O)c1ccc(OC)cc1
OCc1ccc(Cl)cc1Cl
COc1ccc(COC(C)=O)cc1
Cc1ncc([N+](=O)[O-])n1CCO
C[N+](C)(C)CCCCCC[N+](C)(C)C
Cc1ccc(S(N)(=O)=O)cc1
Cc1cc(S(=O)(=O)O)ccc1N=Nc1c(O)ccc2ccccc12
NC1CCCCC1N (stereo not given)
ON=C1CCCCC1
CCCC(C)C(O)CC (stereo not given)
CCC1(c2ccccc2)C(=O)NCNC1=O
CC(=O)CC(=O)Nc1ccc(C)cc1C
CC(CN=Cc1ccccc1O)N=Cc1ccccc1O (stereo not given)
O=CN1CCOCC1

AC50, active:
CC1(C)O[C@@H]2[C@@H](CO[C@@]3(COS(N)(=O)=O)OC(C)(C)O[C@@H]23)O1 57.9 µM
Cc1c(C2(c3cc(Br)c(O)c(Br)c3C)OS(=O)(=O)c3ccccc32)cc(Br)c(O)c1Br 11 µM
CC(C)=CCCC(C)CC(=O)O (stereo not given) 27.3 µM
CS(=O)(=O)OCCCCOS(C)(=O)=O 55.8 µM
CN(c1nccc(=O)[nH]1)C1CCN(c2nc3ccccc3n2Cc2ccc(F)cc2)CC1 6.61 µM
OCCOCCN1CCN(C2=Nc3ccccc3Sc3ccccc32)CC1 7.41 µM
C/C=C(\C)C(=O)OCCc1ccccc1 27.7 µM
CCCCCc1ccco1 4.15 µM
CCOC(=O)C(C#N)=C(c1ccccc1)c1ccccc1 1.39 µM
CCOC(=O)c1ccc(N)cc1 27 µM
CSCCC=O 10.9 µM
CCCC1O[C@@H]2C[C@H]3[C@@H]4CCC5=CC(=O)C=C[C@]5(C)[C@H]4[C@@H](O)C[C@]3(C)[C@]2(C(=O)CO)O1 (stereo not given in full) 4.12 µM
Nc1c(S(=O)(=O)O)cc(Br)c2c1C(=O)c1ccccc1C2=O 22.4 µM
CC(C)(CO)[C@@H](O)C(=O)NCCC(=O)O 53.4 µM
CC1(C)CCC[C@]2(C)[C@H]3CCO[C@]3(C)CC[C@@H]12 7.46 µM
CCCCCCCCCCCCN1CCCCCC1=O 1.46 µM
CC1(C)O[C@@H]2C[C@H]3[C@@H]4CCC5=CC(=O)C=C[C@]5(C)[C@@]4(F)[C@@H](O)C[C@]3(C)[C@]2(C(=O)CO)O1 13.8 µM
CCCCCCC(C)Nc1ccc(Nc2ccccc2)cc1 (stereo not given) 1.78 µM
CN(C)c1cccc(O)c1 6.77 µM
